21 compounds from PubChem BioAssay can be followed below.

Assay [1] has as its system XIP peptide (Xip251-270) binding. Briefly: small-molecule binders of XIP peptide, primary screen, biochemical, small-molecule microarray, fluorescence 635/667 nm, 0.1 µg/mL protein (AID 1182). Conditions: fluorescent protein binding, 635 nm, higher = more signal, called active from +8 up or from −8 down.
The test system of the next assay is XIP peptide (Xip251-270). Briefly: small-molecule binders of XIP peptide, primary screen, biochemical, small-molecule microarray, fluorescence 635/667 nm, 0.5 µg/mL protein (AID 1183). Conditions: small-molecule microarray binding, fluorescence 635 nm; higher = more signal.
Assay [2] can be described thus: Plasmodium falciparum growth inhibition, primary screen, strain 3D7, DAPI fluorescence, 100 nL (AID 1184).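 Also: parasites grown inside human red blood cells in medium with human serum.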 Conditions: P. falciparum 3D7 growth, 3 d, higher = more signal.
The target of assay [3] is Homeobox protein Hox-A13 (Mus musculus) (UniProt Q62424). Briefly: inhibitors of HoxA13-DNA binding, primary screen, biochemical, fluorescence polarization, labeled oligonucleotide (AID 1185). Conditions: 15 min, higher = more signal, called active from +8 up or from −8 down.

Calls of active or inactive are those of the source.

Sequence of Homeobox protein Hox-A13 (Mus musculus) (Q62424 whole entry, looked up): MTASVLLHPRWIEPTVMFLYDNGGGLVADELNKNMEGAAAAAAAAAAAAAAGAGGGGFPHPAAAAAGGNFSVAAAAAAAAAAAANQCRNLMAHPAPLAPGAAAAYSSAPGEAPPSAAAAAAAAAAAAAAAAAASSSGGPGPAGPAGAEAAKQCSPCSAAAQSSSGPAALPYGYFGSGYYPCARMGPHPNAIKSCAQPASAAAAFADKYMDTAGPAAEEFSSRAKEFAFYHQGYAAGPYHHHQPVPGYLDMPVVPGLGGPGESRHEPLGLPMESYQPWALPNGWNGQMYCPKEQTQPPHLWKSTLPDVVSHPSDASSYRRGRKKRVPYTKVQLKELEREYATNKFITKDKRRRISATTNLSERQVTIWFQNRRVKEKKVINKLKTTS

Consider `C#CCCCON=C1C[C@@H](O)[C@@H](O)[C@@H]2[C@@H]3C(=O)N(CCC(=O)OCC)C(=O)[C@@H]3CC[C@H]12`, for which the composite z-score is 0.768 (inactive) in assay [1] and 0.493 with XIP peptide (Xip251-270). The z-score in assay [2] was -0.206; in assay [3], 1.24 (inactive).

For the compound `CCOC(=O)[C@H](CC(C)C)NC(=O)CCC1CC(OC(=O)NCCc2ccc(F)cc2)CC2(CCCC(COC(=O)NCCc3ccc(Cl)cc3)O2)O1` (some centres undefined), the composite z-score is 1.08 (inactive) in assay [1] and 0.571 in the assay on XIP peptide (Xip251-270). The z-score in assay [2] was -1.9; in assay [3] it was -6.52 (inactive).

As to `COC(=O)[C@@H]1CC[C@H](C)[C@@H](c2ccc(C)cc2)N1C(=O)c1ccc(C=NO[C@@H](C)c2cn([C@H](CO)Cc3ccccc3)nn2)cc1`, the composite z-score is -0.0658 (inactive) in assay [1] and 0.739 with XIP peptide (Xip251-270). The z-score in assay [2] was -0.309; in assay [3], -5.13 (inactive).

With `CCOC(=O)[C@H](CC(C)C)NC(=O)CCC1CC(OC(=O)NCc2ccc3c(c2)OCO3)CC2(CCCC(COC(=O)NCCCN3CCCC3=O)O2)O1` (some centres undefined), the composite z-score was -0.228 (inactive) in assay [1] and 0.6 in the assay on XIP peptide (Xip251-270). Moreover, the z-score is -1.61 in assay [2] and -5.69 (inactive) in assay [3].

Regarding `CC(C)(C)N1C(=O)[C@H]2[C@H]3[C@H](O)[C@H](O)CC(=O)[C@H]3CC[C@H]2C1=O`, the results for the composite z-score (in assay [1]; with XIP peptide (Xip251-270)) were 0.596 (inactive) and 0.556, respectively. The results for the z-score in assay [2] and in assay [3] were -1.08 and 0.117 (inactive), respectively.

For the compound `COC(=O)CC=C[C@@H](C)[C@@H](C=NO[C@H](C)c1cn([C@@H]2COC[C@H]2O)nn1)NS(=O)(=O)c1ccc(C)cc1`, the values for the composite z-score (in assay [1]; in the assay with XIP peptide (Xip251-270)) were -0.362 (inactive) and 0.486, respectively. Moreover, the values for the z-score in assay [2] and in assay [3] were 0.781 and -1.63 (inactive), respectively.

Consider `C[C@@H]1NC(=O)[C@@H](C)COC(=O)[C@H](C)NC(=O)[C@@H](C)COC1=O`, for which the composite z-score in assay [1] was -0.287 (inactive); with XIP peptide (Xip251-270), 0.158. The z-score was -1.46 in assay [2] and 0.969 (inactive) in assay [3].

In the case of `CCOC(=O)[C@H](CC(C)C)NC(=O)CCC1CC(OC(=O)NCCc2ccc(F)cc2)CC2(CCCC(COC(=O)NCC(c3ccccc3)c3ccccc3)O2)O1` (some centres undefined), the figures for the composite z-score (in assay [1]; in the assay with XIP peptide (Xip251-270)) were 0.298 (inactive) and 0.836, respectively. Besides, the z-score is -1.02 in assay [2] and -6.92 (inactive) in assay [3].

In the case of `CCOC(=O)[C@H](Cc1ccccc1)NC(=O)CCC1CC(OC(=O)NCc2ccc3c(c2)OCO3)CC2(CCCC(COC(=O)NCCc3ccccc3OC)O2)O1` (some centres undefined), the composite z-score is 0.581 (inactive) in assay [1] and 0.798 in the assay on XIP peptide (Xip251-270). Moreover, the z-score in assay [2] is -1.78; in assay [3], -4 (inactive).

As for `CC(CCN1CCc2nc(-c3ccccc3)c(-c3ccccc3)cc2C1)=NOC[C@@H](O)[C@H]1O[C@@H]2OC(C)(C)O[C@@H]2[C@H]1O`, the composite z-score was 0.176 (inactive) in assay [1] and 0.528 in the assay with XIP peptide (Xip251-270). Also, the z-score in assay [2] is 0.688; in assay [3], -5.63 (inactive).

Regarding `CC(C)=CCCC(C)=CCON=C1C[C@@H](O)[C@@H](O)[C@@H]2[C@@H]3C(=O)N(c4ccc(F)cc4F)C(=O)[C@@H]3CC[C@H]12`, the results for the composite z-score (in assay [1]; with XIP peptide (Xip251-270)) were -0.163 (inactive) and 0.37, respectively. Further, the z-score in assay [2] was 0.0436; in assay [3], -2.5 (inactive).

On to `CO[C@H]1COC(=O)CC=C[C@H](C)[C@@H](OC)COC(=O)[C@H](C)COC(=O)CC=C[C@@H]1C`, for which the values for the composite z-score (in assay [1]; with XIP peptide (Xip251-270)) were 0.163 (inactive) and -0.337, respectively. Also, the z-score in assay [2] was 0.916; in assay [3], 0.296 (inactive).

For `CCN1C(=O)[C@H]2[C@H]3[C@H](O)[C@H](O)CC(=NNC(=O)OCc4ccc(OC)cc4)[C@@H]3CC[C@H]2C1=O`, the composite z-score was 0.0729 (inactive) in assay [1] and -0.225 in the assay on XIP peptide (Xip251-270). In addition, the results for the z-score in assay [2] and in assay [3] were -0.18 and -1.25 (inactive), respectively.

In the case of `CCOC(=O)[C@H](Cc1ccccc1)NC(=O)CCC1CC(OC(=O)NCc2cccc3ccccc23)CC2(CCCC(COC(=O)NCCC(C)C)O2)O1` (some centres undefined), the composite z-score is 0.646 (inactive) in assay [1] and 0.027 with XIP peptide (Xip251-270). For the same compound, the z-score in assay [2] was 0.0857; in assay [3], -5.99 (inactive).

In the case of `CON=C[C@@H](C)[C@H](OCc1ccccc1)C(C)C`, the composite z-score was -0.372 (inactive) in assay [1] and -0.647 in the assay on XIP peptide (Xip251-270). The z-score in assay [2] was -1.11; in assay [3], 3.84 (inactive).

For the compound `CCOC(=O)[C@H](Cc1ccccc1)NC(=O)CCC1CC(OC(=O)NCc2cccc3ccccc23)CC2(CCCC(COC(=O)NCc3cccc(C(F)(F)F)c3)O2)O1` (some centres undefined), the composite z-score is 0.418 (inactive) in assay [1] and 0.335 in the assay on XIP peptide (Xip251-270). Also, the z-score in assay [2] is -1.39; in assay [3] it was -4.31 (inactive).

As to `O=C(NN=C1C[C@@H](O)[C@@H](O)[C@@H]2[C@@H]3C(=O)N(C4CCCCC4)C(=O)[C@@H]3CC[C@H]12)OCc1ccccc1`, the composite z-score was -0.142 (inactive) in assay [1] and 0.109 in the assay on XIP peptide (Xip251-270). Besides, the z-score in assay [2] was -0.0276; in assay [3] it was -5.03 (inactive).

In the case of `CCOC(=O)C1=NO[C@@]2(C=C(Br)C3(OCCCO3)[C@H]3O[C@H]32)C1`, the composite z-score is 2.67 (inactive) in assay [1] and 0.512 with XIP peptide (Xip251-270). Further, the results for the z-score in assay [2] and in assay [3] were 0.522 and 0.14 (inactive), respectively.

Turning to `Cc1ccc(S(=O)(=O)NC(CCc2ccccc2)CC(=O)C(C)(C)C)cc1` (centres undefined), the values for the composite z-score (in assay [1]; in the assay on XIP peptide (Xip251-270)) were 0.275 (inactive) and -0.113, respectively. Besides, the z-score was -0.268 in assay [2] and -3.68 (inactive) in assay [3].

Regarding `CC(C)=CCCC(C)=CCON=C1C[C@@H](O)[C@@H](O)[C@@H]2[C@@H]3C(=O)N(c4cccc(Oc5ccccc5)c4)C(=O)[C@@H]3CC[C@@H]12`, the composite z-score in assay [1] is 0.188 (inactive); in the assay on XIP peptide (Xip251-270), 0.352. The z-score in assay [2] is -1.58; in assay [3], -3.76 (inactive).

Regarding `COCOc1ccc(Br)cc1C(=O)[C@@H]1O[C@H]1c1cccc(OC)c1`, the composite z-score in assay [1] is -0.0455 (inactive); with XIP peptide (Xip251-270), 0.106. Also, the z-score is 0.194 in assay [2] and -1.99 (inactive) in assay [3].
